For experiment [1], the target named is Pantothenate synthetase (Mycobacterium tuberculosis (strain ATCC 25618 / H37Rv)) (UniProt P9WIL5). The experiment is described as follows: Coupled enzyme confirmation of inhibitors against recombinant Mtb PanC (AID 375; call rule not given here;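 note: 0% = full reaction with vehicle and 100% = no enzyme background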). The note with it: coupled enzyme assay; at 10 µM, stronger effect = higher value.
Experiment [2] can be described thus: Her2 expression decrease, cell viability multiplex – SKBR3 breast tumor cells, AlphaScreen, ATP viability, primary screen (AID 461;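 active = Her2 level under about 52% in both replicate screens, with viability over 70% of control, limit read from the data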;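 for Her2 level: lower value means less Her2 protein in the cells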;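 for viability: percent of carrier control wells set as 100% viability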). The note with it: SKBR3 Her2 protein level, 18-24 h, measured here: SKBR3 viability, ATP luminescence, at 10 µM. On the technique in general: Alpha assays give light when donor and acceptor beads are brought close together.
The target in experiment [3] is Receptor tyrosine-protein kinase erbB-2 (Homo sapiens) (UniProt P04626). Described as above. The note with it: 18-24 h, at 10 µM, stronger effect = lower value.
Receptor tyrosine-protein kinase erbB-2 (Homo sapiens), sequence (P04626 whole entry, looked up): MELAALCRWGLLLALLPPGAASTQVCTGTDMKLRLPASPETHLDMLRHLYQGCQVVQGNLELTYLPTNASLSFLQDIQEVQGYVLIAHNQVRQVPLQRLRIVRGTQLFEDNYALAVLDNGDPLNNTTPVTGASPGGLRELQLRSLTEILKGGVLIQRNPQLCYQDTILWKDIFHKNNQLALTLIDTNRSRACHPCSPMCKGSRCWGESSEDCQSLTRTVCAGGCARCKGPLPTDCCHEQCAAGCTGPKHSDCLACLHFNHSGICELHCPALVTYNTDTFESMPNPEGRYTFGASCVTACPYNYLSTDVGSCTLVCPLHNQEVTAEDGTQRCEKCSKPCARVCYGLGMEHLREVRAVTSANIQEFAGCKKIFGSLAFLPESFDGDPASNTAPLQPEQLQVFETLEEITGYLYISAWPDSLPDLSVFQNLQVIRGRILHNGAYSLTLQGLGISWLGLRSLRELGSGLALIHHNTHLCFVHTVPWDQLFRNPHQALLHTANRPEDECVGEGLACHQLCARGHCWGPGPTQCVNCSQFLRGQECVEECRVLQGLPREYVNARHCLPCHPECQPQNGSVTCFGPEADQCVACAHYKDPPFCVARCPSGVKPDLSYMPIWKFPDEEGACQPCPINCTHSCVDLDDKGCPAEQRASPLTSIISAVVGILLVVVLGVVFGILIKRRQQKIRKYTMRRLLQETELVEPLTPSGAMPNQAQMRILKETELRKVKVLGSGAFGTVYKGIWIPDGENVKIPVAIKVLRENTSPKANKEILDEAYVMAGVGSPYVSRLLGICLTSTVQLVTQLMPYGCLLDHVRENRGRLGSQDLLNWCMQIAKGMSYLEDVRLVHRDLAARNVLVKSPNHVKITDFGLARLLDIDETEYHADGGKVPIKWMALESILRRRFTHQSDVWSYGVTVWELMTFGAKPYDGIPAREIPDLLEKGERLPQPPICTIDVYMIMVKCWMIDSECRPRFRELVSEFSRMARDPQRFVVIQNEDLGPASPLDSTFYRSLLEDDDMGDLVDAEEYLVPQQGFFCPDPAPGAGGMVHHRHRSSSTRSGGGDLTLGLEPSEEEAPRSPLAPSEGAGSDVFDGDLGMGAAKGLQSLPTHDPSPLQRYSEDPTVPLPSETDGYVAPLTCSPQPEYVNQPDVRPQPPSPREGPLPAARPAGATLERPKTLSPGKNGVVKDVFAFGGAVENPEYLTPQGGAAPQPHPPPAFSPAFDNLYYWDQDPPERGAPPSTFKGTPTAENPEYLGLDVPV
A short description of experiment [4]: reduced viability of SK-BR-3 breast cancer cells – cell-based, 24 h, human, pilot screen (AID 572;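 active = viability at or below 10% of carrier control in both of two separate runs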;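 note: compound exposure lasted between 18 and 24 h rather than exactly 24 h; 100% = carrier-treated control wells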). The note with it: SK-BR-3 viability, CellTiter-Glo luminescence, at 10 µM, stronger effect = lower value. On the technique in general: Cellular ATP, detected with luciferase, serves as a proxy for viable cell number.
Experiment [5] is described as follows: HUVEC growth inhibition – cell-based, human, primary screen (AID 575;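 active = viability at or below 30% in both replicate assays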;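 note: 100% = median of untreated cell wells with 0.1% DMSO on each plate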). The note with it: HUVEC proliferation, CellTiter-Glo luminescence, 72 h; at 10 µM; stronger effect = lower value.
Experiment [6] in a line: H69AR cell proliferation blockers – human, duplicate replicates, primary screen (AID 580;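 active = viability at or under a set limit in both replicates, limit being median viability minus 3 SD, cut at about 48% in these data, passing the limit was not always enough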;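 note: 100% = mean luminescence of untreated wells and 0% = no signal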). The note with it: H69AR lung tumor cells viability, ATP luminescence, 72 h; at 10 µM; stronger effect = lower value.
The nature of experiment [7]: MRP1 drug-resistance reversers in H69AR cells – cell-based, doxorubicin co-treatment, pilot screen (AID 601;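 active = viability loss from added drug above about 55%, and viability with drug at most 40%, in both replicates, limit read from the data, passing the limit was not always enough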). The note with it: CellTiter-Glo, 72 h, at 10 µM; for differential viability (reversal): stronger effect = higher value.
Experiment [8] can be described thus: yeast transport mutant growth inhibition pilot in 384-well plates, post-Golgi transport modulator project (AID 636; in the data active = inhibition above about 31%). The note with it: absorbance 615 nm, about 18 h, stronger effect = higher value.
The nature of experiment [9]: growth suppression of yeast trafficking mutant, preliminary HTS, modulators of trafficking downstream of Golgi apparatus project, 1536-format plate, OD 615 nm (AID 637; in the data active = inhibition above about 30%). The note with it: yeast transport mutant growth, absorbance 615 nm, 18 h; stronger effect = higher value.
Experiment [10] can be described thus: S. cerevisiae growth inhibition in permissive medium (OD615), pilot counter-assay for S. cerevisiae lifespan shortening project, permissive growth control (AID 705;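 active = growth inhibition above 25% in both replicates, a cutoff set 3 SD above the mean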). The note with it: OD615, 24 h, at 10 µM, stronger effect = higher value.
A short description of experiment [11]: S. cerevisiae growth inhibition in restrictive medium, OD615, pilot screen, restrictive growth control, yeast lifespan reduction project (AID 706;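 active = growth inhibition above a set limit, 3 SD over mean compound inhibition, in both replicates, cut at about 43% in these data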;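 note: modified DeaD lifespan yeast strain shifted to restrictive glucose medium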). The note with it: OD615, 48 h, at 10 µM, stronger effect = higher value.
Experiment [12] is described as follows: doxorubicin toxicity protection in MRP-1 cells – H69AR cells, CellTiter-Glo, duplicate, MRP-1 activator project, pilot screen (AID 807;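 active = viability increase at or above a cutoff of the median across tested compounds plus 3 SD, cut at about 8.5% in these data, passing the limit was not always enough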;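 note: compound pretreatment 18-22 h then 72 h combined with doxorubicin; 0% = doxorubicin alone and 100% = vehicle without doxorubicin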). The note with it: H69AR viability with doxorubicin, CellTiter-Glo luminescence; at 10 µM; stronger effect = higher value.
Experiment [13] can be described thus: viability of HCT116 without oncogenic beta-catenin – human colon tumor cells, pilot screen (AID 823;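 active = cell viability at or below a set limit in both duplicate runs, the limit being the all-compound median minus 4 SD, cut at about 23% in these data, passing the limit was not always enough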;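 note: 0% = wells killed by 20 µM Hyamine and 100% = untreated DMSO cell wells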). The note with it: HCT116 beta-catenin knockout viability, CellTiter-Glo, 60 h; at 10 µM; stronger effect = lower value.
Experiment [14] in a line: viability of PTEN-null HCT116 cells – cell-based, HCT116 clonal line, CellTiter-Glo, pilot screen (AID 824;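 active = viability at or below 27.92% in each of two runs, the all-compound median minus 4 SD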;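 note: 0% = 20 µM Hyamine control and 100% = vehicle cell control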). The note with it: HCT116 PTEN-deleted viability, 60 h, at 10 µM, stronger effect = lower value.
A short description of experiment [15]: RAM pathway blockade in budding yeast – dse1pr::URA3 reporter, 5-FOA selection, pilot screen (AID 869).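 Note: 0% = DMSO wells with no growth and 100% = 10 µM 1-NA-PP1 with full growth; RAM network block rescues cells from 5-FOA so hits raise OD615 growth.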 The note with it: S. cerevisiae dse1pr::URA3 5-FOA growth, OD615, 2 d, at 10 µM, stronger effect = higher value.
Experiment [16] is described as follows: RAM signaling pathway blockade in yeast – S. cerevisiae, Pdr1DBD-CYC8 efflux-inhibited sensitized strain, primary screen (AID 1298;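 active = RAM network inhibition above 8.4% in each of two replicates, 3 SD over the compound average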;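 note: 0% = DMSO untreated cells without growth and 100% = 10 µM 1-NA-PP1 full growth; higher means more yeast growth rescued from 5-FOA killing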). The note with it: S. cerevisiae cbk1-as DSE1-URA3 strain, 5-FOA growth OD615, 2 d; at 50 µM; stronger effect = higher value.
Setting [17] is: H69AR cells + 2 uM doxorubicin, measured here: viability with 2 uM doxorubicin, stronger effect = lower value.
Setting [18] is: H69AR cells, compound alone cytotoxicity.

SMILES strings stand for the structures. Records with an inconclusive call do not appear. Activity calls are given as the source filed them.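 Rule for the calls, unless noted: active = inhibition over a set limit, the all-compound mean plus 3 SD, in both replicate runs; inconclusive = over that limit in just one replicate run; inactive = at or under that limit in both runs.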

Pantothenate synthetase (Mycobacterium tuberculosis (strain ATCC 25618 / H37Rv)), sequence (P9WIL5 whole entry, looked up): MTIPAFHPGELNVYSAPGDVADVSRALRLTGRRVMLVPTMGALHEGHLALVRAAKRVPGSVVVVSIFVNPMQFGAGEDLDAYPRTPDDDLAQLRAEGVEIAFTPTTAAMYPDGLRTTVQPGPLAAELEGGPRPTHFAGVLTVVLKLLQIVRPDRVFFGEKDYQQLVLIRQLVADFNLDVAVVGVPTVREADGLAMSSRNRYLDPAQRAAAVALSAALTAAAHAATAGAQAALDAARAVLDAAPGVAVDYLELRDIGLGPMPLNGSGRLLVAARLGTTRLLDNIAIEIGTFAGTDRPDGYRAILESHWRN

As to `CN1CCN(c2nc3ccccc3c(=O)n2-c2ccccc2)CC1`, the inhibition in experiment [1] is 0% (inactive); in experiment [8], 0.64% (inactive); in [9] it was -1.17% (inactive); in experiment [15] it was 2.02% (inactive). Besides, the viability was 98.5% in [2]; 98.5% (inactive) in experiment [4]; 79.9% (inactive) in experiment [5]; 86.3% (inactive) in experiment [6]; 89.6% in experiment [7] (setting [17]); 86.3% in [7] (setting [18]). The viability in experiment [13] is 98.1% (inactive); in experiment [14], 99.3% (inactive). In [3], the Her2 level is 104% (inactive). Also, the differential viability (reversal) in experiment [7] (H69AR cells + 2 uM doxorubicin) was -3.29% (inactive). Also, the figures for the growth inhibition in experiment [10] and in experiment [11] were -13.4% (inactive) and -1.59% (inactive), respectively. The viability increase in [12] was -2.67% (inactive). Further, the RAM network inhibition in [16] is 1.34% (inactive).
Turning to `CCCC(C)C1C(C#N)=C(N)Oc2c1c(=O)oc1ccccc21` (stereo not given), the inhibition in [1] was 4% (inactive); in experiment [8] it was -2.21% (inactive); in experiment [9] it was -0.33% (inactive); in [15], 3.74% (inactive). Besides, the viability in experiment [2] is 116%; in [4], 116% (inactive); in [5], 66.8% (inactive); in experiment [6] it was 67.7% (inactive); in [7] (setting [17]), 79.2%; in experiment [7] (setting [18]), 67.7%. Also, the viability was 91.6% (inactive) in [13] and 97% (inactive) in experiment [14]. The Her2 level in experiment [3] was 106% (inactive). The differential viability (reversal) in experiment [7] (H69AR cells + 2 uM doxorubicin) was -11.5% (inactive). In addition, the growth inhibition is -16.8% (inactive) in [10] and -20.1% (inactive) in experiment [11]. Besides, the viability increase in experiment [12] was -5.21% (inactive). The RAM network inhibition in [16] is 8.16% (inactive).
For `c1ccc(C2NCc3ccccc3-n3cccc32)cc1` (stereo not given), the inhibition in [1] was 0% (inactive); in experiment [8], -4.53% (inactive); in experiment [9] it was 1.67% (inactive); in experiment [15] it was 2.53% (inactive). Also, the viability in experiment [2] was 86%; in experiment [4], 86% (inactive); in experiment [5], 104% (inactive); in experiment [6] it was 84.2% (inactive); in [7] (setting [17]) it was 78.4%; in [7] (setting [18]), 84.2%. Further, the figures for the viability in [13] and in experiment [14] were 68.2% (inactive) and 78.5% (inactive), respectively. Also, the Her2 level in experiment [3] was 93.5% (inactive). Further, the differential viability (reversal) in experiment [7] (H69AR cells + 2 uM doxorubicin) was 5.83% (inactive). In addition, the growth inhibition is -19% (inactive) in experiment [10] and -22.7% (inactive) in [11]. The viability increase in experiment [12] is -3.44% (inactive). Moreover, the RAM network inhibition in [16] was 2.46% (inactive).
Consider `Cc1ccc(CC2C(=O)N(C)C(=O)N(C)C2=O)s1`, for which the inhibition in [1] was 0% (inactive); in experiment [8], -3.77% (inactive); in experiment [9], -1.67% (inactive); in experiment [15], -0.01% (inactive). In addition, the viability in [2] is 106%; in experiment [4] it was 106% (inactive); in experiment [5] it was 82.8% (inactive); in experiment [6], 95.4% (inactive); in experiment [7] (setting [17]), 88.3%; in [7] (setting [18]), 95.4%. The viability was 100% (inactive) in experiment [13] and 99.6% (inactive) in experiment [14]. The Her2 level in [3] was 119% (inactive). Moreover, in experiment [7] (H69AR cells + 2 uM doxorubicin), the differential viability (reversal) is 7.06% (inactive). Besides, the growth inhibition in experiment [10] was -2.9% (inactive); in [11], 3.58% (inactive). Further, the viability increase in experiment [12] is 0.21% (inactive). For the same compound, the RAM network inhibition in [16] is 4.4% (inactive).
On to `CC12CCC(=O)C=C1CCC1C2CCC2(C)C(O)CCC12` (stereo not given), for which the results for the growth inhibition in experiment [10] and in [11] were 5.38% (inactive) and 6.93% (inactive), respectively. Moreover, the viability increase in experiment [12] is -3.17% (inactive). The viability in experiment [13] was 89.5% (inactive); in [14], 94% (inactive). The inhibition in experiment [15] was 0.475% (inactive). The RAM network inhibition in [16] was 1.32% (inactive).
As for `CCCCCCOc1ccc(CN2CCN(CCO)CC2)cc1`, the growth inhibition is -16.7% (inactive) in experiment [10] and 2.46% (inactive) in [11]. The viability increase in [12] was -6.03% (inactive). Also, the figures for the viability in experiment [13] and in [14] were 60.7% (inactive) and 75.5% (inactive), respectively. Further, the inhibition in experiment [15] is 2% (inactive). In experiment [16], the RAM network inhibition was -1.21% (inactive).
Take `CN(C)C(=O)Oc1ccc(OC(=O)N(C)C)cc1`: the results for the growth inhibition in experiment [10] and in [11] were 1.07% (inactive) and -14.3% (inactive), respectively. Besides, the viability increase in experiment [12] was 0.6% (inactive). Also, the viability in experiment [13] was 104% (inactive); in [14], 99.5% (inactive). Moreover, the inhibition in experiment [15] was 1.02% (inactive). Further, in experiment [16], the RAM network inhibition is -0.32% (inactive).
For `CC1(C)Cc2c(sc3c2C(=O)NC(c2cccnc2)N3)CO1` (stereo not given), the inhibition was 7% (inactive) in experiment [1], -3.47% (inactive) in experiment [8], 1.48% (inactive) in [9] and 1.58% (inactive) in experiment [15]. The viability in [2] is 113%; in experiment [4] it was 113% (inactive); in experiment [5], 102% (inactive); in [6] it was 98.5% (inactive); in experiment [7] (setting [17]) it was 85.7%; in experiment [7] (setting [18]) it was 98.5%. The viability in [13] is 107% (inactive). In experiment [3], the Her2 level is 83.5% (inactive). In experiment [7] (H69AR cells + 2 uM doxorubicin), the differential viability (reversal) was 12.8% (inactive). Further, the growth inhibition was -16.3% (inactive) in [10] and 11.8% (inactive) in experiment [11]. Also, the viability increase in experiment [12] is -2.97% (inactive). In addition, the RAM network inhibition in experiment [16] is 5.15% (inactive).
In the case of `COC(=NC1CCCC1)C(O)c1c[nH]c2ccccc12` (stereo not given), the inhibition in [1] was 0% (inactive); in [8] it was -0.82% (inactive); in experiment [9], -4.44% (inactive); in experiment [15] it was 0.825% (inactive). Besides, the viability in experiment [2] is 101%; in experiment [4] it was 101% (inactive); in experiment [5] it was 102% (inactive); in experiment [6], 108% (inactive); in experiment [7] (setting [17]), 106%; in experiment [7] (setting [18]) it was 108%. In addition, the viability in experiment [14] was 81.2% (inactive). The Her2 level in experiment [3] is 103% (inactive). The differential viability (reversal) in experiment [7] (H69AR cells + 2 uM doxorubicin) is 1.98% (inactive). Moreover, the growth inhibition in [10] was -12.2% (inactive); in experiment [11], -12.5% (inactive). Also, the viability increase in experiment [12] was -4.16% (inactive). Besides, the RAM network inhibition in experiment [16] was 0.62% (inactive).
`Cc1ccnc(-n2c(C)nc3ccccc3c2=O)c1`: the growth inhibition was -1.76% (inactive) in experiment [10] and -3.79% (inactive) in experiment [11]. In addition, the viability increase in experiment [12] was -2.48% (inactive). For the same compound, the viability was 90.8% (inactive) in [13] and 90.7% (inactive) in experiment [14]. In addition, the inhibition in experiment [15] is 0.27% (inactive). Further, in experiment [16], the RAM network inhibition is -0.81% (inactive).
On to `C=CCOC(=O)COc1cc(C)cc2oc(=O)c3c(c12)CCC3`, for which the inhibition in experiment [1] was 1% (inactive); in [8] it was -5.73% (inactive); in [9], -0.73% (inactive); in experiment [15], 1.63% (inactive). Moreover, the viability in experiment [4] is 81% (inactive); in experiment [5], 97.2% (inactive); in experiment [6], 84.4% (inactive); in experiment [7] (setting [17]), 86.7%; in [7] (setting [18]) it was 84.4%; in experiment [13] it was 90.7% (inactive). Moreover, the viability in [14] is 99.4% (inactive). Also, in experiment [7] (H69AR cells + 2 uM doxorubicin), the differential viability (reversal) is -2.28% (inactive). Also, the growth inhibition in experiment [10] is -7.89% (inactive); in experiment [11], -2.46% (inactive). The viability increase in experiment [12] is -0.23% (inactive). Further, the RAM network inhibition in [16] was 6.89% (inactive).

By inhibition is commonly meant the drop in the measured response relative to a control, in per cent. What is called viability is a read-out of living cells in per cent, often relative to untreated cells.

The record behind these values is PubChem BioAssay.
